Test results as given in PubChem BioAssay AID588405 (Sanford-Burnham Center for Chemical Genomics, 2011).
The campaign covered roughly 360,000 compounds. About 6,200 (1.7%) were called active.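 The calls were made as follows: active = inhibition of at least 50% at 20 µM; inactive = the rest.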 The entries come from a sample that favours actives as a whole.

Assay: inhibition of PEG-3 promoter activity – cell-based, HeLa, luciferase luminescence, primary screen (AID 588405)
Conditions: HeLa PEG-Prom luciferase reporter, overnight, at 20 µM, stronger effect = higher value
With CCOC(=O)C1=CCC2C(=O)N(Cc3ccccc3)C(=O)C12 (stereo not drawn) the inhibition was -14.8% (inactive). In the case of CC1(C(=O)NS(=O)(=O)c2ccc(C#N)cc2)CCN1C(=O)CC1CCCC1 (stereo not drawn), the inhibition is reported as 11.7% (inactive). With Cc1nn(CC(=O)NCCc2ccccc2)c(=O)c2cc3occc3n12 the inhibition was -8.09% (inactive). In the case of Cc1nc(C(F)(F)F)ccc1C(=O)N1CCC1(C)C(=O)NS(=O)(=O)c1ccccc1Cl (stereo not drawn), the inhibition is reported as 7.45% (inactive). With CCOC(=O)C(=Cc1ccccc1)C(=O)c1ccccc1 the inhibition was 103% (active). With CCNC(=O)C1(C)CCN(C(=O)c2ccccc2)C1 (stereo not drawn) the inhibition was -7.38% (inactive). In the case of CSC1=NCCN1C(=O)c1ccc(S(=O)(=O)N2CCOCC2)cc1, the inhibition is reported as -13.6% (inactive). For Cc1cccc2cc(CN(Cc3cccs3)C(=S)NCc3ccco3)c(=O)[nH]c12, the inhibition was 4.8% (inactive). With Cc1nc(N=C(N)N)nc2c(C)cccc12 the inhibition was 20.3% (inactive). For O=C(Cc1ccc([N+](=O)[O-])cc1)Nc1ccc(C(=O)N2CCOCC2)cc1, the inhibition was -2.85% (inactive). In the case of CCCCc1cc2c(s1)CCCC/C2=N/O, the inhibition is reported as 6.83% (inactive). With CCOC(=O)C1=CC[C@@H](c2ccccc2)N(S(=O)(=O)c2ccc(C)cc2)[C@H]1c1cccc(OC)c1 the inhibition was 14.6% (inactive). In the case of COc1ccc(C)cc1NC(=O)c1[nH]c(C)c(C(C)=O)c1C, the inhibition is reported as 4.55% (inactive). For Cc1ccccc1CN1C(=O)c2ccccc2Sc2ccc(C(=O)NCCCN3CCOCC3)cc21, the inhibition was 26.3% (inactive). For CCOC1=C2[C@H]([C@H]3C(=O)N(c4ccccc4)C(=O)[C@H]3C1)[C@@H](c1ccccc1)N(S(=O)(=O)c1ccc(C)cc1)[C@H]2c1ccccc1, the inhibition was 16.4% (inactive). For O=C(NCc1ccccc1)C(c1ccco1)N(C(=O)c1csnn1)c1ccccc1F (stereo not drawn), the inhibition was 5.02% (inactive). In the case of CCNC(=S)Nc1ccc2c(c1)c(=O)n(C)n2Cc1ccc(Cl)cc1, the inhibition is reported as -3.64% (inactive). In the case of O=S1(=O)CC(N2CCN(c3ccccn3)CC2)CN1Cc1ccc(F)cc1 (stereo not drawn), the inhibition is reported as 10.9% (inactive). With Cc1ccc(/C=C(\C#N)C(=O)Nc2cccc3ncccc23)o1 the inhibition was -27.1% (inactive). In the case of CCOC(=O)C1=C(C)N(C[C@@H]2CC[C@@H](Cc3ccc(-c4ccccc4)cc3)O2)C(=O)NC1c1ccc([N+](=O)[O-])cc1 (stereo partly drawn), the inhibition is reported as 15.2% (inactive). For Cc1ccc(C(NC(=O)C2CCN(CCOc3ccc(Cl)cc3Cl)CC2)c2ccccn2)cc1 (stereo not drawn), the inhibition was 106% (active). For CCC(=O)Nc1nc(C)c(C(=O)Nc2cccc(Cl)c2)s1, the inhibition was -28.7% (inactive). For CCOC(=O)C1CN(S(=O)(=O)c2ccc(OC)cc2)c2cc(Cl)ccc2O1 (stereo not drawn), the inhibition was 8.58% (inactive). For NC(=O)C1CCN(C(=O)c2ccc(-c3ccccc3)cc2)CC1, the inhibition was 5.02% (inactive). With COC(=O)c1cc(NC2c3ccccc3C(=O)N2c2ccc(Cl)cn2)cc(C(=O)OC)c1 (stereo not drawn) the inhibition was -65.5% (inactive). For CCN(CC)CCCNC(=O)c1ccc2c(=O)n(Cc3ccc4c(c3)OCO4)c(=S)[nH]c2c1, the inhibition was 56.1% (active). In the case of Cc1ccc(NC(=O)Nc2cc(-c3ccccc3)nn2C)cc1Cl, the inhibition is reported as 4.66% (inactive). With O=C(NCCCN1CCCCC1)c1ccc2c(c1)NC(=O)C(N1CCOCC1)S2 (stereo not drawn) the inhibition was -8.33% (inactive). For CC(=O)N1CCN(Cc2cc(=O)oc3cc(C)ccc23)CC1, the inhibition was -2.53% (inactive). In the case of O=C(Nc1cccc(S(=O)(=O)N2CCOCC2)c1)C12CC3CC(CC(C3)C1)C2, the inhibition is reported as 13.8% (inactive). For CC(C)(O)C#Cc1ccc(CNC[C@H]2O[C@@H](n3cnc4c(=O)[nH]c(N)nc43)[C@H](O)[C@@H]2O)s1, the inhibition was 14.8% (inactive). In the case of COc1ccc2[nH]c3c(c2c1)CCN1C(=O)C(CC(=O)NCCCN(C)C)C[C@H](C(=O)N2CCOCC2)[C@@]31CCC1CCCC1 (stereo partly drawn), the inhibition is reported as 1.46% (inactive). In the case of COc1cc(NC(=O)c2[nH]cnc2C(N)=O)cc(C(=O)Nc2cccc(C(F)(F)F)c2)c1, the inhibition is reported as 101% (active). For O=C(Nc1ccc(C(=O)N2CCOCC2)cc1)Nc1cccc(C(F)(F)F)c1, the inhibition was 2.67% (inactive). For COc1ccc(C(=O)n2nc(-c3ccc(Cl)cc3)nc2N)cc1OC, the inhibition was 10.6% (inactive). With COc1ccc(Sc2ccc(NC(=O)c3cccc(Cl)c3)cc2C#N)cc1 the inhibition was 14.8% (inactive). With CCCOc1ccc(F)cc1-c1cc(C(=O)Nc2ccc(F)cc2)[nH]n1 the inhibition was -8.32% (inactive). In the case of CC[C@]12c3[nH]c4ccc(Cl)cc4c3CCN1C(=O)[C@@H](CC(=O)NCCN1CCOCC1)C[C@@H]2C(=O)N1CCN(C(=O)C2CC2)CC1, the inhibition is reported as -0.39% (inactive). With O=C(Oc1ccc(-c2nc(-c3ccccn3)no2)cc1)c1ccccc1 the inhibition was 66.5% (active). With c1ccc2cc3c(NCCN4CCOCC4)ccnc3cc2c1 the inhibition was 69.5% (active). For COc1ccccc1Nc1ncnc2c1oc1ccccc12, the inhibition was -388% (inactive). For Cc1cc(Cl)nc(NC(=O)Nc2cccc(Cl)c2)n1, the inhibition was -174% (inactive). With Cc1ccc(S(=O)(=O)CCC(=O)OCC(=O)N(C)Cc2ccccc2)cc1 the inhibition was -2.43% (inactive). In the case of NS(=O)(=O)c1ccc(N=Nc2c(O)[nH]c3ccc(Br)cc23)cc1, the inhibition is reported as 98.7% (active). With Cc1cc(Br)ccc1NC(=O)CCCOc1cc(=O)n(C)c2ccccc12 the inhibition was -16.6% (inactive). In the case of Clc1cccc(Cc2c(-c3cccc(Cl)c3)nc3ccc(Cl)cn23)c1, the inhibition is reported as -112% (inactive). With CCc1nc2ccc(C(=O)NC3CCN(Cc4ccccc4)CC3)cn2c1N(C)CCN1CCOCC1 the inhibition was -22.2% (inactive). With O=c1[nH]nc(SCCS(=O)(=O)c2ccc(F)cc2)n1-c1ccccc1C(F)(F)F the inhibition was -139% (inactive). In the case of O=C(Nc1nnc([C@H]2C[C@H](O)[C@@H](CO)O2)s1)c1cccc(Cl)c1, the inhibition is reported as -8.3% (inactive). For CN(C)C(CNC(=O)c1ccc(OCc2cn3ccccc3n2)cc1)c1ccco1 (stereo not drawn), the inhibition was -55.3% (inactive). For O=C(OC12CC3CC(CC(C3)C1)C2)c1ccc(NCc2cc(O)ccc2O)cc1, the inhibition was 82.7% (active). In the case of O=C1C=C(c2ccc(Cl)cc2)C(=O)N1Nc1ccccc1, the inhibition is reported as 105% (active). With COc1cccc(/C=C2\SC(=S)N(CCCC(=O)N3CCOCC3)C2=O)c1 the inhibition was -13.7% (inactive). With COc1ccc(CC(N)c2csc(NC(=O)Nc3ccc(C(C)C)cc3)n2)cc1 (stereo not drawn) the inhibition was 100% (active). For CN(Cc1ccccc1)CC(O)COc1ccc(CNCc2cc3ccccc3s2)cc1 (stereo not drawn), the inhibition was 50.3% (active). For CCOC(=O)C1=C(CC)OC(N)=C(C#N)C1c1ccc(F)cc1F (stereo not drawn), the inhibition was 8.52% (inactive). With COc1ccc(CNC(=O)C[C@H]2C[C@H](C(=O)N3CCOCC3)[C@@]3(CCC4CCCC4)c4[nH]c5ccc(Cl)cc5c4CCN3C2=O)cc1OC the inhibition was 56.1% (active). For CC(C)(C)c1nnc2sc(SCC(O)=C(C#N)c3nc4ccccc4[nH]3)nn2c1=O, the inhibition was 20.3% (inactive).
